Results published in PubChem BioAssay (Tox21).
Several values for one entry are separate records, joined by “and”; a condition that tells them apart may be missing. Identical values can stand only once. Inconclusive results are not listed. Some compounds were tested as several samples or in several runs, with calls that do not always agree. Activity calls are given as the source filed them. Calls follow the shape of the dose curve; as a rule, active = well fitted inhibition curve with a large enough effect in the signal ratio in the repeat runs (not every such curve was filed as active); inconclusive = weak or mixed curves, or effect the other way; inactive = no such curve, though single readings can be large or run the other way; the % refers to the signal ratio. Starred links: 1 amine or outer side, 2 acyl side, 3 side chain; linkers in the order of their positions; H or OH if unused. Positions of bridges follow the written chain, without caps; N, C: chain ends. Non-standard residues stand in square brackets, D forms with d. Residues, ends and D or L forms follow the SMILES beside them. Chains are numbered I, II in the order given. Actinocin(9to1) = Cc1c2oc3c(C)ccc(C(=O)[*:1])c3nc-2c(C(=O)[*:2])c(N)c1=O; NMeV = CN[C@H](C(=O)O)C(C)C; Sar = CNCC(=O)O

target: Glucocorticoid receptor (Homo sapiens) (UniProt P04150); experiment: qHTS assay to identify small molecule antagonists of the glucocorticoid receptor (GR) signaling pathway (AID 720692); conditions: GR-bla HeLa, beta-lactamase FRET ratio, dexamethasone-stimulated, 18 h; series mostly up to 58.5 µM; activity change, negative = inhibition: at the top concentration
Sequence (P04150 whole entry, looked up): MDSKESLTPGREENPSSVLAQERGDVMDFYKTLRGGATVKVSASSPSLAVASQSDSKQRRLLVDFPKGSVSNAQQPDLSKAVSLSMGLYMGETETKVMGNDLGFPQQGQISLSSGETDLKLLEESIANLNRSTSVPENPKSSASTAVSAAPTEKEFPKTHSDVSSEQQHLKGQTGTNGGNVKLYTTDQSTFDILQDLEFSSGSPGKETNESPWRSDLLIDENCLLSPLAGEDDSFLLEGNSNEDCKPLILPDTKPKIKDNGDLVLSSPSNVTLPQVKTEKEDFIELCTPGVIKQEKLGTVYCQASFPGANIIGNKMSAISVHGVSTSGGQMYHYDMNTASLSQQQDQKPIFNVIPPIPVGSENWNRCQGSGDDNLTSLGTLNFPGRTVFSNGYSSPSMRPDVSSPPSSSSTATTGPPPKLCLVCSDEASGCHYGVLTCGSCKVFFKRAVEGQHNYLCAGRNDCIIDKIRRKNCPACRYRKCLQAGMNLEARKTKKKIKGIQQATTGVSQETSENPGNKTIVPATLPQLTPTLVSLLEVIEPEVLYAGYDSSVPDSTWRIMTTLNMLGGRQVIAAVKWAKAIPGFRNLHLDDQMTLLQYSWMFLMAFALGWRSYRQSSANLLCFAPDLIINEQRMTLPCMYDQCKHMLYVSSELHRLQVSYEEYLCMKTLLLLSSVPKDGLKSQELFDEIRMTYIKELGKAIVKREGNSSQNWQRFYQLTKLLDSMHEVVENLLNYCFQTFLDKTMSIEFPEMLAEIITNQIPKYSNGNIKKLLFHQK
From the text: U.S. Tox21 Program National Center for Advancing Translational Sciences [NCATS] NIH Chemical Genomics Center [NCGC] U.S. Environmental Protection Agency [EPA] National Institutes of Environmental Health Sciences [NIEHS] National Toxicology Program [NTP] U.S. Food and Drug Administration [FDA] Tox21 Assay Overview: The Glucocorticoid receptor (GR) is one of the members of the nuclear receptor family of ligand-dependent transcription factors. GR plays a critical role in carbohydrate, protein and lipid metabolisms and programmed cell death. CellSensor GR-bla HeLa cell line (Invitrogen) contains a beta-lactamase reporter gene under the control of the glucocorticoid response element stably integrated into HeLa cells, a cervical cancer cell line that expresses glucocorticoid receptor. The activation of the reporter gene under culture conditions can be detected by fluorescence intensity. This cell line has been used to screen the Tox21 10K compound library and to identify the compounds that inhibit the GR signaling.
Tox21 Assay Protocol Summary: The GR-bla HeLa cells were dispensed at 1500 cells/5 ul/well in 1536-well black wall/clear bottom plates using a Multidrop Combi (ThermoFisher Scientific, Waltham, MA) dispenser. After the assay plates were incubated at a 37 C/5% CO2 incubator for 4 hours, 23 nL of compounds dissolved in DMSO, positive controls or DMSO only was transferred to the assay plate by a pintool station (Kalypsys, San Diego, CA), followed by addition of 1 uL of dexamethasone (5 nM, final concentration in the well). The plates were incubated at 37 C for 18 hours. After 1 uL of LiveBLAzerTM B/G FRET substrate was added using a Flying Reagent Dispenser (Aurora Discovery, San Diego, CA), the plates were incubated at room temperature for 2 hours, and fluorescence intensity was measured by an Envision plate reader (PerkinElmer, Shelton, CT).
% is scaled to controls: 0 for no effect and ±100 for the full control effect; potency is read from the fitted curve at half-maximal effect.

Structure (SMILES)	Potency	activity change, negative = inhibition
CCCCCCCCCCCC[N+](C)(C)C	21.8 µM (active) and 21.9 µM (active)	–
CCOc1ccccc1C(N)=O	inactive	–
O=C(OCc1ccccc1)c1ccc(O)cc1	–	0.389% (inactive)
Nc1nc(=S)c2[nH]cnc2[nH]1	23.9 µM (active) and 30.1 µM (active) and 43.6 µM (active)	–
Cc1cccc([N+](=O)[O-])c1C(=O)O	–	14.9% (inactive)
Clc1ccc2c(c1)C(N1CCNCC1)=Nc1ccccc1O2	19 µM (active) and inactive	–
CCCCCC(=O)O[C@]1(C(C)=O)CC[C@H]2[C@@H]3CCC4=CC(=O)CC[C@]4(C)[C@H]3CC[C@@]21C	268 nM (active) and 194 nM (active)	–
Nc1cc(S(=O)(=O)O)cc2cc(S(=O)(=O)O)cc(O)c12	inactive	–
CC1COC(=O)O1 (stereo not given)	–	17.3% (inactive)
COc1nc(C)nc(Cl)c1NC1=NCCN1	–	0.897% [at 27 µM] (inactive)
CC(N)=O	–	-2.53% [at 216 µM] (inactive)
Cc1cccc(O)c1C	inactive	–
CC(C)(C)c1cc(C(C)(C)C)c(O)c(C(C)(C)C)c1	inactive	–
CCCNC(C)C(=O)Nc1ccccc1C (stereo not given)	–	6.23% (inactive)
CC[C@H]1CN2CCc3cc(OC)c(OC)cc3[C@@H]2C[C@@H]1C[C@H]1NCCc2cc(OC)c(OC)cc21	1.51 µM (active)	–
CCCOC(=O)c1cc(O)c(O)c(O)c1	–	-11.2% (inactive)
OCC(CO)N[C@H]1C[C@](O)(CO)[C@@H](O)[C@H](O)[C@H]1O	–	-2.17% (inactive)
C=CC(=O)OCCCCCCOC(=O)C=C	39.4 µM (active) and 43.6 µM (active)	–
CC(=O)Nc1ccc(C(=O)CCl)cc1	–	0.0355% [at 78.9 µM] (inactive)
O=C(O)c1cccc(C(=O)O)c1	inactive	–

Structure (SMILES)	Potency	activity change, negative = inhibition
C=CC(=O)OCCCCCCCC	–	2.39% (inactive)
O=C(O)CP(=O)(O)O	–	12.7% (inactive)
CC(C)(O)CCC(C)(C)O	–	6.68% [at 78.9 µM] (inactive)
COc1cc(C(=S)N2CCOCC2)ccc1O	–	10.4% (inactive)
NC(=Nc1ccccc1)Nc1ccccc1	–	1.5% (inactive)
OCCN1CCNCC1	inactive	–
CCC(C)(Oc1ccc(C2(c3ccc(OC(C)(CC)C(=O)O)cc3)CCCCC2)cc1)C(=O)O (stereo not given)	–	-7.41% (inactive)
c1cc(C(c2ccc(OCC3CO3)cc2)C(c2ccc(OCC3CO3)cc2)c2ccc(OCC3CO3)cc2)ccc1OCC1CO1 (stereo not given)	–	-6.67% [at 78.9 µM] (inactive)
O=C1NCC2(CCN(CCc3ccccc3)CC2)O1	–	-2.83% (inactive)
Cc1c2oc3c(C)ccc(C(=O)N[C@@H]4C(=O)N[C@H](C(C)C)C(=O)N5CCC[C@H]5C(=O)N(C)CC(=O)N(C)[C@@H](C(C)C)C(=O)O[C@@H]4C)c3nc-2c(C(=O)N[C@@H]2C(=O)N[C@H](C(C)C)C(=O)N3CCC[C@H]3C(=O)N(C)CC(=O)N(C)[C@@H](C(C)C)C(=O)O[C@@H]2C)c(N)c1=O (I: T[dV]P[Sar][NMeV] / II: T[dV]P[Sar][NMeV]; ester I:1-I:C, II:1-II:C; linker I:N-II:N via Actinocin(9to1))	0.134 µM (active)	–
C/C=C/c1ccc(OCC)c(O)c1	–	4.51% (inactive)
CCC(=O)/C=C/C1C(C)=CCCC1(C)C (stereo not given)	–	-17.3% (inactive)
COC(=O)/C=C/c1ccccc1	–	-4.14% (inactive)
CC(C)(C)NC(=O)[C@@H]1CN(Cc2cccnc2)CCN1C[C@@H](O)C[C@@H](Cc1ccccc1)C(=O)N[C@H]1c2ccccc2C[C@H]1O	–	8.61% (inactive)
Nc1ccc(O)cc1	49 µM (active)	–
CNCCC(Oc1ccc(C(F)(F)F)cc1)c1ccccc1 (stereo not given)	–	-11.7% (inactive)
C=CS(=O)(=O)O	inactive	–
NC(Cc1ccc(Cl)cc1)C(=O)O (stereo not given)	–	0.847% (inactive)
Cc1occc(=O)c1OC(=O)C(C)C	–	17.2% (inactive)
Nc1nc2ccccc2[nH]1	inactive	–
